Compound activity as filed in PubChem BioAssay.
Hits are enriched below; roughly 0.83% of the tested compounds scored in any of these assays.
NCOA2 inhibitor: inhibits human steroid receptor coactivator 2 | Q15596 | 370,000 tested, 0.17% active | HEK293 GAL4-SRC2 luciferase reporter, luminescence | inhibition, % at 9 µM;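 active = inhibition above the mean inhibition of all tested compounds plus 3 SD, set per campaign, cut at about 52% in these data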;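 also: 0% = DMSO treated cells and 100% = cells given Gossypol at 36 µM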
COUP-TFII inh: inhibitors of human COUP-TFII (NR2F2); inhibition, % at 8.6 µM; 370,000 tested, 0.7% active; HEK293T NGFI-A luciferase reporter, luminescence; P24468; AID 686940;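 active = inhibition above a per-plate cutoff, mean inhibition of test wells between control levels plus 3 SD, cut at about 38% in these data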;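 also: cells cotransfected with COUP-TFII expression vector driving the NGFI-A reporter; 0% = median of COUP-TF2 test wells and 100% = reporter-only cells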
NCOA3 inh: inhibits human SRC3 coactivator | AID 588352 | 360,000 tested, 0.17% active | Q9Y6Q9 | inhibition, % at 3.6 µM | HEK293 GAL4-SRC3 luciferase reporter, luminescence;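 active = inhibition above a per-campaign cutoff, the mean of all compounds plus 3 SD, cut at about 60% in these data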;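 also: 0% = DMSO-treated cells and 100% = gossypol-treated cells at 36 µM; higher means less SRC3-driven luciferase light from the GAL4 reporter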
LRH-1 inv ag: inverse agonists of human LRH-1 (NR5A2); O00482; HEK293T StAR-luciferase reporter, LRH-1 transfected, 24 h; inhibition, % at 3.6 µM; 360,000 tested, 0.13% active; AID 602396;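 active = inhibition above the mean inhibition of all tested compounds plus 3 SD, cut at about 73% in these data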;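 also: 0% = DMSO wells and 100% = reporter-only cells lacking LRH-1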
Target sequence (O00482 whole entry, looked up): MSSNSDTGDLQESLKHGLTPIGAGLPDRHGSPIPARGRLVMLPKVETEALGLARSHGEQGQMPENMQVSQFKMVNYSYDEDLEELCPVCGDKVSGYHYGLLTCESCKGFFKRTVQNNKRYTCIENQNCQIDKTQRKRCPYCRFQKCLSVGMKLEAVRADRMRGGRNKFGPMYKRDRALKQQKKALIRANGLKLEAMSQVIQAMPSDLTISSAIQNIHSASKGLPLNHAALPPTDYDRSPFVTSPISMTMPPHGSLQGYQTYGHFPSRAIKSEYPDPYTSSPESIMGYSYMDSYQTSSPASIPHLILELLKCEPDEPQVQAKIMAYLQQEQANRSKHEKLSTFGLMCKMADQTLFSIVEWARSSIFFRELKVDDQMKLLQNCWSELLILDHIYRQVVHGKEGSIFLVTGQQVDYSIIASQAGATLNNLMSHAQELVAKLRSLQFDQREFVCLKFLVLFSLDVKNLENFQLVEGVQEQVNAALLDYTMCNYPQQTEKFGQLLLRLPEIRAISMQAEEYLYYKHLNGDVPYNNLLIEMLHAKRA
NCOA1 inh: inhibits human SRC1 coactivator. Q15788. HEK293 GAL4-SRC1 luciferase reporter, luminescence. inhibition, % at 3.6 µM. 360,000 tested, 0.12% active. AID 588354;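 active = inhibition above the campaign mean plus 3 SD, with each screening campaign given its own cutoff, cut at about 60% in these data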;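 also: 0% = DMSO treated cells and 100% = gossypol at 36 µM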
VP16 Luc counter: inhibits VP16 reporter, flagging COUP-TFII antagonist hits; AID 687007; inhibition, % at 8.5 µM; shares compounds with COUP-TFII inh; HEK293 Gal4-VP16 luciferase reporter, luminescence; 2,500 tested, 25% active; in the data active = inhibition above about 13%
COUP-TFII conf: confirmation of human COUP-TFII (NR2F2) inhibitors. shares compounds with COUP-TFII inh. HEK293 NGFI-A luciferase reporter, luminescence. inhibition, % at 8.5 µM. 2,500 tested, 45% active. AID 687008;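 active = mean inhibition over three repeats above a set limit taken from the earlier primary screen, cut at about 38% in these data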;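 also: 100% = cells given the luciferase reporter alone without the COUP-TF2 vector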
Starred values were filed as active, the others as inactive; nt = no result given; ! = not confirmed by another sample.

SMILES | NCOA2 inhibitor | COUP-TFII inh | NCOA3 inh | LRH-1 inv ag | NCOA1 inh | VP16 Luc counter | COUP-TFII conf
CCCCCCCn1ccc(=N)cc1 | 3 | 80* | 24 | 79* | 23 | 24* | 77*
O=C(NC1CCCCN(Cc2cccc(Cl)c2)C1=O)c1ccc(COc2ccccc2)cc1 (stereo unspecified) | 18 | 48* | nt | nt | nt | 1 | 36
CN(Cc1ccc(OC(F)F)cc1)C(=O)c1cccc(S(=O)(=O)N2CCN(Cc3ccccc3)CC2)c1 | 20 | 55* | 31 | 36 | 25 | -3 | 42*
Cc1[nH]nc(C(F)(F)F)c1N=NN1CCOCC1 | 30 | 49* | 14 | 24 | 2 | 13 | 46*
Oc1c(C(Nc2cccc(C(F)(F)F)c2)c2cccnc2)ccc2cccnc12 (stereo unspecified) | 12 | 17 | 25 | -10 | 1 | nt | nt
C=CC[C@@H]1NN2C(=O)[C@@H](CCc3ccccc3)[C@@H]3c4ccccc4C=NN3[C@@H]2c2ccccc21 | -14 | -6 | nt | nt | nt | nt | nt
S=C(NCc1ccccc1)Nc1cccc2cnccc12 | 7 | 57* | 15 | 26 | -13 | 11 | 36
COc1cc(CNCc2ccncc2)cc(Br)c1OCc1ccccc1F | 24 | 46* | 8 | 30 | 8 | 3 | 28
O=[N+]([O-])c1cccc(OC[C@@H](O)CN2CCC(C(O)(c3ccccc3)c3ccccc3)CC2)c1 | 19 | -19 | nt | nt | nt | nt | nt
CN1CCC(N[C@@H](Cc2ccccc2)C(=O)NCC(c2ccccc2)c2ccccc2)(C(=O)NC2CCCCC2)CC1 | nt | 5 | nt | nt | nt | nt | nt
C[n+]1ccc(/C=C/c2ccc(Br)cc2)cc1 | -12 | -12 | -4 | -6 | -2 | nt | nt
Cc1ccccc1S(=O)(=O)N1CCCc2nc(-c3ccccc3)ccc21 | 11 | 8 | nt | nt | nt | nt | nt
Cc1onc(-c2ccc(Cl)cc2)c1-c1ccn(S(=O)(=O)c2ccccc2)n1 | 3 | 24 | nt | nt | nt | nt | nt
O=C(/C=C/c1ccc(Cl)cc1)Nc1ccc(CN2CCOCC2)cc1 | -49 | 57* | 14 | 11 | -14 | -3 | 32
O=C(NCc1cccnc1)c1ccc(S(=O)(=O)N2CCCCC2)cc1 | 8 | 12 | 17 | -1 | -6 | nt | nt
CCN1Cc2nnn(CC3CCCCC3)c2-c2ccccc2S1(=O)=O | 4 | 0 | nt | nt | nt | nt | nt
COc1ccc(-c2nc(CN3CCN(c4ncnc5ccccc45)CC3)c(C)o2)c(OC)c1 | 25 | 52* | 4 | 17 | 12 | -3 | 40*
Cc1cc(/C=N/Nc2ncnc(N)c2[N+](=O)[O-])c(C)n1-c1ccccc1 | 43 | 52* | 46 | 11 | 42 | 44* | 78*
CSc1ccccc1CNc1nc(NCC2CC2)nc2ccsc12 | 20 | 53* | 6 | 37 | 2 | 5 | 24
CCN1/C(=C/c2ccc3cccc(C)c3[n+]2CC)Sc2ccccc21 | -6 | 74* | 53 | 69 | 42 | 19* | 66*
CCN1/C(=C/C(C)=C/c2sc3ccccc3[n+]2CC)Sc2ccccc21 | -8 | 72*! | 70* | 77* | 39 | 26* | 74*
CCN(CC)S(=O)(=O)c1cccc(-n2c(O)c(C=Nc3ccccc3C(=O)O)c3ccccc3c2=O)c1 | 37 | 47* | 29 | 41 | 11 | -30 | 42*
Cc1nn(C)c(C)c1CNC(=O)c1nn2c(c1Cl)NC(c1cccs1)CC2C(F)(F)F (stereo unspecified) | 9 | 40* | 12 | 19 | 7 | -5 | 11
CCCCCCC[N+](CC)(CC)CCCCc1ccc(Cl)cc1 | -25 | 41* | 52 | 70 | 4 | 15* | 25
CCCOC(=O)c1ccc(OCC(O)Cn2c(C)nc3ccccc32)cc1 (stereo unspecified) | 22 | 39* | 10 | 23 | 16 | -43 | 30
SMILES | NCOA2 inhibitor | COUP-TFII inh | NCOA3 inh | LRH-1 inv ag | NCOA1 inh | VP16 Luc counter | COUP-TFII conf
CN(C)c1ccc(C=c2c3cc(O)ccc3n3c2cc(-c2ccccc2)[n+]3C)cc1 | -14 | 18 | 26 | 31 | -1 | nt | nt
CCCCNC(=O)C[C@H]1C[C@@]2(C(=O)OC)C(=C[C@H](C(C)(C)C)O[C@@H]2C)N(CCc2ccc(OC)c(OC)c2)C1=O | 6 | 14 | nt | nt | nt | nt | nt
COc1ccc(C(C(=O)NC2CCCC2)n2c(CSCCOc3ccccc3)nc3ccccc32)cc1 (stereo unspecified) | 79* | 70* | nt | 21 | nt | 28* | 46*
C[n+]1ccc(/C=C/c2cccs2)cc1 | -24 | 6 | 17 | -2 | -2 | nt | nt
COC(=O)[C@]12C[C@H](CC(=O)NCc3ccccc3)C(=O)N(CCC3=CCCCC3)C1=C[C@H](C1CCCC1)O[C@@H]2C | 6 | -27 | nt | nt | nt | nt | nt
COc1ccc(/C=C2\Sc3ccc(C(=O)N4CCN(Cc5ccccc5)CC4)cc3N(C)C2=O)cc1OC | 23 | 71* | 28 | 32 | 11 | 6 | 58*
C=CCC(Nc1ccccc1)C12C=CC(O1)C(C(=O)OC)=C2C(=O)OC (stereo unspecified) | -7 | -2 | 3 | -6 | -4 | nt | nt
O=C(NCc1cccs1)C1CCN(S(=O)(=O)c2cccc3ccccc23)CC1 | 22 | -18 | nt | nt | nt | nt | nt
OCCN(CCO)CC(O)COc1ccc(C23CC4CC(CC(C4)C2)C3)cc1 (stereo unspecified) | 73* | 87* | 55 | 40 | 42 | 62* | 72*
Cc1cc(NC(=O)Cc2ccccc2)c2ccccc2n1 | 34 | 58* | 27 | 22 | 38 | 0 | 39*
Cc1ccccc1OCCCCn1cnc2ccccc21 | 7 | 39* | -11 | 20 | 12 | -16 | 17
Cc1ccc(C(=O)Nc2ccc(S(=O)(=O)NCc3ccco3)cc2)cc1 | -24 | 1 | -43 | -51 | -131 | nt | nt
CCCC[C@H]1C2CC(OC(=O)Nc3cccc(Cl)c3)C(C2)[C@H]2CCCCN21 (stereo partly specified) | -18 | -14 | nt | nt | nt | nt | nt
COC(=O)C1=C(C)N(Cc2ccc(F)cc2)C(=S)NC1c1cccc(OC)c1 (stereo unspecified) | 30 | -12 | nt | nt | nt | nt | nt
CCCCC(=O)NC(c1cccc([N+](=O)[O-])c1)c1ccc2cccnc2c1O (stereo unspecified) | 44 | 30 | 22 | 11 | 25 | nt | nt
O=C(CCc1ccc(S(=O)(=O)NCCc2ccccc2)cc1)N1CCN(Cc2ccc3c(c2)OCO3)CC1 | 22 | 55* | 20 | 30 | 20 | 10 | 33
O=C(CCN1C(=O)/C(=C/c2ccccc2Cl)SC1=S)Nc1ccccc1C(=O)O | 8 | -7 | 4 | 4 | -22 | nt | nt
Cc1ccc(NC(=O)CNc2cccc(S(=O)(=O)N3CCOCC3)c2)cc1F | -6 | 13 | 11 | -2 | -3 | nt | nt
COc1cc(CSc2nnnn2-c2ccc(C)cc2)cc(OC)c1OC | 14 | 69* | 23 | 49 | 16 | 0 | 54*
